Screening data from PubChem.
Sampled rows, rich in hits. Any-hit rate of the full collection: about 1.8%.
Myeloid diff MLP: myeloid differentiation induction. ER-HoxA9 myeloid progenitors, lysozyme-GFP differentiation, flow cytometry. calls only at 10 µM. 1% of 360,000 active. AID 624256;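 active = normalized GFP-positive differentiation at or above the plate's own cutoff, the solvent-only control mean plus 3 SD; inconclusive = no clear call, values can overlap the other calls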;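 note: cells exposed to compound for four days before flow analysis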
Granule exo inh: blocks lytic granule exocytosis | TALL-104 LAMP-1 surface exposure, flow cytometry; cells stimulated with thapsigargin and PMA | 0.66% of 360,000 active | AID 651702 | inhibition, % at 10 µM;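 active = inhibition above about 55%, limit read from the data; inconclusive = no clear call, values can overlap the other calls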
ABCB6 inh MLPCN: human ABCB6 transporter inhibition; fluorescence ratio to DMSO, % at 10 µM; 0.19% of 360,000 active; AID 602162; K562-ABCB6 porphyrin accumulation, flow cytometry, 1 h; hits give low values;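 active = fluorescence ratio to DMSO below 75%, the collection mean minus 3 SD; inconclusive = too few cells collected in the well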;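 note: signal is porphyrin accumulated inside mitochondria; lower ratio means ABCB6 inhibition with less porphyrin fluorescence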
Target sequence (Q9NP58 whole entry, looked up): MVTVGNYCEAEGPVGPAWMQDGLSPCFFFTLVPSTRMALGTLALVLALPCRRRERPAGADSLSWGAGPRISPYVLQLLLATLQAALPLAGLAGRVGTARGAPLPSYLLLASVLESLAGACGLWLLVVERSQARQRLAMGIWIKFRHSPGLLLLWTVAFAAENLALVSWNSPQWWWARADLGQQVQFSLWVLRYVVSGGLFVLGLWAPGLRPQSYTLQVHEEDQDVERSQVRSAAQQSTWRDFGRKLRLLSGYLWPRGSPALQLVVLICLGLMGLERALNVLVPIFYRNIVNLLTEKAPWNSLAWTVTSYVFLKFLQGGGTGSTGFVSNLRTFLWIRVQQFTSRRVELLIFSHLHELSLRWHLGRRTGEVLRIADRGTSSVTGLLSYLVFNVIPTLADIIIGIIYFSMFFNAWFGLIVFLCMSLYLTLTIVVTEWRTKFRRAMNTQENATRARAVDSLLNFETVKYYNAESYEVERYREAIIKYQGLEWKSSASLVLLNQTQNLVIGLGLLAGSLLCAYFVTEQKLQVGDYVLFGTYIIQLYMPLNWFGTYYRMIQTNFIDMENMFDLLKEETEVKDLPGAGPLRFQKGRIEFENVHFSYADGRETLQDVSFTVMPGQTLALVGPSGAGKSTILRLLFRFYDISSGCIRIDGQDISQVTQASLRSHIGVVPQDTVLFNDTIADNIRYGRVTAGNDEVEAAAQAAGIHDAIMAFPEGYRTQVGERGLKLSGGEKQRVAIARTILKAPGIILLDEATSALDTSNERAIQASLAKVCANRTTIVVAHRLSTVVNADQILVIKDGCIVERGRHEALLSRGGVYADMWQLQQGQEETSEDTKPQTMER
Large screens that a line does not name were inactive.

CCOc1ccc(S(=O)(=O)N(C(=O)c2ccco2)c2cc3sc(=O)oc3c3ccccc23)cc1	none
COc1ccc(CCNC(=O)/C(C#N)=C2\N=C(NC(=O)c3ccco3)c3ccccc32)cc1	Granule exo inh 84
C/C(=N/NC(=O)c1ccncc1)c1cc2ccc(O)cc2oc1=O	none
O=C(C1CCN(S(=O)(=O)c2ccc(F)cc2)CC1)N1CCCC(C(F)(F)F)C1 (centres undefined)	none
c1ccc(OCCNc2nc(NCC3CC3)nc3cc(-c4ccccc4)sc23)cc1	none
CN(CCO)c1ccc2c(c1)OC[C@@H](Cc1ccccc1)NS2(=O)=O	none
COc1ccc2nc(-c3ccccc3)nc(SCC(=O)NCC3CCCO3)c2c1 (centres undefined)	none
CCN(c1cccc(C)c1)S(=O)(=O)c1cc2c3c(c1)CCC(=O)N3CCC2	none
C=CCNc1nc(NCCOC)c2sc(-c3ccccc3)cc2n1	none
COc1ccc(CN2C(=NC(=O)C3CC3)SC3CS(=O)(=O)CC32)cc1OC (centres undefined)	Myeloid diff MLP active
CCOC(=O)c1c(-c2ccc(C)o2)csc1NC(=O)CSc1nnc(C)s1	Granule exo inh 96
C/C(=N\Nc1ccc([N+](=O)[O-])cc1)c1ccc(N)cc1	none
c1ccc(-c2csc3nnc(SCc4ccc5c(c4)OCO5)n23)cc1	Myeloid diff MLP active
CNc1cc(-c2cccc(N(C)C)c2)ncn1	none
COc1ccc(C2C(C(=O)c3ccco3)=C(O)C(=O)N2CCc2ccccc2)cc1OC (centres undefined)	Myeloid diff MLP active
COc1ccc(N2CCN(C(=O)c3ccc(CNS(=O)(=O)c4cc(C)ccc4C)cc3)CC2)cc1	none
Cc1ccc(S(C)=O)cc1-n1c(=O)n(Cc2ccccc2)c(=O)c2[nH]cnc21 (centres undefined)	Myeloid diff MLP active
Cc1[nH]c(=O)sc1C(=O)NCc1ccc([N+](=O)[O-])cc1	none
COc1ccc(C=C(NC(=O)c2ccccc2)C(=O)O)cc1OC	none
COC(=O)[C@]12CCCCC=C1N(CCC1=CCCCC1)C(=O)[C@H](CC(=O)N1CCN(C(=O)C3CC3)CC1)C2	none
S=C(NCc1ccccc1)NC1CCCc2ccccc21 (centres undefined)	none
CC(C)C(=O)N1CCC1(C)C(=O)Nc1ccc(-n2cncn2)cc1 (centres undefined)	none
CC1=Nc2cccc3cccc(c23)N1	Myeloid diff MLP active
C[C@H](NC(=O)c1ccco1)C(=O)Nc1ccc(C#N)cc1	none
Cc1ccc(S(=O)(=O)SC/C=C/CSS(=O)(=O)c2ccc(C)cc2)cc1	Granule exo inh 78
CN(C)c1ccc(/C=C/c2ccncc2)cc1	Myeloid diff MLP active
N/C(=N\N=C/c1ccc(F)cc1)N/N=C\c1ccc(F)cc1	Granule exo inh 61
Cc1nc(C)c(C(=O)OCC(=O)Nc2ccccc2SCC#N)s1	Myeloid diff MLP active
COc1ccccc1/C=C/C=c1\sc2nc(=O)c(Cc3ccccc3)nn2c1=O	none
O=C1C(c2ccc(F)cc2)N(Cc2ccc3c(c2)OCO3)C(=O)CN1C1CCCC1 (centres undefined)	none
CC(=O)C1=C(O)C(=O)N(CCCn2ccnc2)C1c1ccc(Br)cc1 (centres undefined)	Myeloid diff MLP active
CC1(C)C=C2C(=NN(c3ccccc3)C(N)=C2C#N)CO1	Myeloid diff MLP active
CC1(C(=O)NS(=O)(=O)c2ccccc2Cl)CCN1C(=O)c1cccc2ccccc12 (centres undefined)	none
CCC(C)NC(=O)c1c(N)n(/N=C/c2cccnc2)c2nc3ccccc3nc12 (centres undefined)	none
NNC(=O)c1ccc(Cn2cc(Br)c(N)n2)cc1	Myeloid diff MLP active
CC(C)C(=O)Nc1ccc2c(c1)C(=O)NC2=O	none
COc1ccc(Cl)cc1C(=O)NNC(=O)c1csc(N2CCOCC2)n1	none
Clc1ccc(-c2csc3ncnc(Cl)c23)cc1	none
CC(=O)Nc1ccc(/C(C)=N/Nc2nc(Nc3cccc4ccccc34)nc(N3CCOCC3)n2)cc1	none
O=C(Nc1ccccc1Cl)c1ccc2c(=O)n3c(nc2c1)CCC3	none
CCCC(=O)Nc1sc(C)c(C)c1C#N	none
COc1ccccc1N1CCN(CCS(=O)(=O)c2cc(Cl)ccc2Cl)CC1	none
CN(CCNC(=O)C1CCN(c2ncnc3c2nc2n3CCCCC2)CC1)Cc1ccccc1	Myeloid diff MLP active
N#CCC(C(=O)c1cccnc1)c1ccccc1 (centres undefined)	none
CCC1(O)CC2CN(CCc3c([nH]c4ccccc34)C(C(=O)OC)(c3cc4c(cc3OC)N(C=O)C3C(O)(C(=O)OC)C(OC(C)=O)C5(CC)C=CCN6CCC43C65)C2)C1 (centres undefined)	none (no result: Myeloid diff MLP)
Cc1ccc2c(CN3CCCc4ccccc43)cc(=O)oc2c1C	Myeloid diff MLP active
